High-throughput results from PubChem.
TbREL1 primary – TbREL1 inhibition, primary screen; P86926; TbREL1 RNA ligation, FRET fluorescence; inhibition, % at 9.66 µM; hit rate 0.49% among 89,000; AID 1117264;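 active = inhibition above the mean inhibition across all screened compounds plus 3 SD, cut at about 11% in these data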;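 also: 0% = plate median of test wells and 100% = NSC42067 control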
Target sequence (P86926 whole entry, looked up): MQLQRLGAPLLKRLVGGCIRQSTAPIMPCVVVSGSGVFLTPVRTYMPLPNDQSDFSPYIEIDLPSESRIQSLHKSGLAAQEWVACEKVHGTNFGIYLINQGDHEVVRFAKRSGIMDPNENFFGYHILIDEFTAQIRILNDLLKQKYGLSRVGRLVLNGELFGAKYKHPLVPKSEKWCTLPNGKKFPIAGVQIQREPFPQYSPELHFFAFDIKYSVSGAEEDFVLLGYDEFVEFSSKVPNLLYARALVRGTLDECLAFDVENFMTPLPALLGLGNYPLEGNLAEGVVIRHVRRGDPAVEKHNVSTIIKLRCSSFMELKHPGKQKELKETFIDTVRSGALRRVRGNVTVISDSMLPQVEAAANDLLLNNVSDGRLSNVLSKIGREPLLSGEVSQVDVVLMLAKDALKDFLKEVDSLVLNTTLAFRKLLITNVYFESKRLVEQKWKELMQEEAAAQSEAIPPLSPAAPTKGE
TbREL1 conf – TbREL1 inhibition, confirmation; shares compounds with TbREL1 primary; TbREL1 RNA ligation, FRET fluorescence; inhibition, % at 9.66 µM; hit rate 37% among 390; AID 1117282;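 active = mean inhibition across replicates above a set limit taken from the earlier primary screen, cut at about 11% in these data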;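 also: 0% = REL1 with substrate and DMSO and 100% = REL1 plus control inhibitor NSC42067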
Active calls of the source: *. This excerpt belongs to a sample that is enriched for hits.

SMILES	TbREL1 primary	others
CCCC[C@H]1C2CC(OC(=O)Nc3ccc(C)cc3)C(C2)[C@H]2CCCCN21 (some centres undefined)	-1
O=C(C1CCCO1)N1CCN(C2=Nc3ccccc3Sc3ccccc32)CC1 (centres undefined)	-1
O=C(OCc1ccc(CSc2nnc(-c3cccc4ccccc34)o2)cc1)c1ccc(F)cc1	5
O=C(NCCc1c[nH]c2ccccc12)c1ccc(Sc2ccccc2Cl)c([N+](=O)[O-])c1	-4
Cc1ccc(S(=O)(=O)N2CCCC2C(=O)N2CCN(c3ccccc3)CC2)cc1 (centres undefined)	-2
CC(C)C[C@H]1CN=C(Nc2ccccc2)N1CCC1CCCC1	11
CCN1CCN(CCOCCOc2ccccc2)CC1	4
O=C1c2cc([N+](=O)[O-])ccc2-c2ncccc21	1
O=C(N[C@@H](Cc1cccnc1)C(=O)N1CCC[C@H]1C(=O)NCCc1ccccc1Cl)c1ccccc1	0
O=S(=O)(c1cccs1)N1CCN(c2ccc(F)cc2)CC1	0
CCCCCCCCN1C(=O)[C@@H](CC(=O)N2CCN(C(=O)OCC)CC2)C[C@@]2(C(=O)OC)C1=C[C@H](C(C)C)O[C@@H]2C1CC1	0
COC(=O)[C@]12CCCCC=C1N(Cc1ccc(OC)cc1)C(=O)[C@@H]2CC(=O)N1CCC(c2ccccc2)CC1	-4
C=CCNCCOCCOc1ccc(Cl)cc1C(C)(C)C	16*	TbREL1 conf=19*
O=C(N/N=C/c1cccnc1)c1cccc(NC(=O)c2cccc(Br)c2)c1	12*	TbREL1 conf=1
COc1ccccc1N(Cc1ccccc1)S(=O)(=O)c1cccc(C(=O)NC2CC(C)(C)NC(C)(C)C2)c1	11*	TbREL1 conf=14*
COc1ccccc1C(C(=O)c1ccccc1)c1ccc2ccccc2c1 (centres undefined)	3
COC(=O)C1=C(C)N(Cc2ccccc2C(F)(F)F)C(=NCc2ccc(C(F)(F)F)cc2)NC1c1ccc(C(F)(F)F)cc1 (centres undefined)	25*	TbREL1 conf=23*
COC(=O)C1=C(C)N(Cc2ccccc2)C(=NCc2ccccc2)N[C@H]1c1cccc(F)c1	14*	TbREL1 conf=15*
O=C(CN1C(=O)CCSc2ccccc21)Nc1ccc(Cl)c(Cl)c1	-1
COC(=O)[C@]12CCCCC=C1N(CCC1=CCCCC1)C(=O)[C@H](CC(=O)NCC13CC4CC(CC(C4)C1)C3)C2	-2
Cc1nn(-c2ccccc2)c2sc(C(=O)N3CCN(Cc4ccc(F)cc4)CC3)cc12	4
COC(=O)C1=C(C)N(c2ccccc2)C(=S)NC1c1ccccc1C(F)(F)F (centres undefined)	-5
C[C@H]1[C@@H](OC(=O)NCc2cccnc2)CC[C@@]23CCCN2C(=O)CCC[C@@H]13	1
Cc1ccc(OCc2nnc(SCC(=O)Nc3cccc4ccccc34)n2Cc2ccco2)cc1	2
O=C(CSc1nnc(-c2ccccn2)n1-c1ccccc1)Nc1ccccc1-c1ccccc1	5
SMILES	TbREL1 primary	others
Cc1cccc(S(=O)(=O)N2CCC[C@H]2C(=O)N2CCC[C@@H]2C(=O)NCc2ccccc2)c1	2
COc1ccc(/C(N)=N/OC(=O)C2CCCCC2)cc1	0
Cc1ccc(N2CCN(/N=C\c3cccnc3)CC2)cc1	-3
COc1ccc(CN[C@@H]2CC[C@@]34CCCN3C(=O)CCC[C@H]4C2)cc1	7
O=C1COc2ccc(C(=O)COC(=O)/C=C/c3ccc(Br)o3)cc2N1	18*	TbREL1 conf=10
C[C@@H]1CCN(C2CC2)S(=O)(=O)c2c(cccc2N2CC[C@@H](O)C2)O1	5
CCCCCCCCN1C(=O)[C@@H](CC(=O)NCc2cccc(C(F)(F)F)c2)C[C@@]2(C(=O)OC)C1=C[C@H](C(C)C)O[C@@H]2C1CC1	-2
CCCCC[C@@H](C)N1C[C@@H](COCc2ccccc2)Oc2cc(N3CC[C@@H](N(C)C)C3)ccc2S1(=O)=O	14*	TbREL1 conf=4
CCC(CC)NC(=O)O[C@H]1CC[C@@]23CCCN2C(=O)CCC[C@H]3C1	9
CCCC1CCC2(CC1)CCC2OC(=O)Nc1ccc(C)cc1 (centres undefined)	-1
O=C(NCCCc1ccccc1)C1CCN(c2nc(-c3ccc(Br)cc3)cs2)CC1	10
Cc1nc(N)nc(N)c1/C=C/C(C)(C)c1ccc(Cl)cc1	15*	TbREL1 conf=8
CN(C)CCCN(C(=O)c1ccc(C(=O)c2ccccc2)cc1)c1nc2cc3c(cc2s1)OCCO3	12*	TbREL1 conf=8
O=C1NC(=S)S/C1=C\c1ccc(SCc2ccccc2)o1	43*	TbREL1 conf=7
O=C(O)c1cccc(S(=O)(=O)N(Cc2ccccc2)c2ccc(Cl)cc2)c1	-1
CCOc1ccc(NC(=O)CCC(=O)N/N=C2\CCCc3ccccc32)cc1	6
O=c1cc(CN2CCc3ccccc32)nc2sccn12	15*	TbREL1 conf=22*
C/C(=N\NC(=O)c1cc(-c2ccccc2)nc2ccccc12)c1ccc(Cl)cc1	-1
O=C(NCc1ccccc1)C1CCN(c2nc(-c3ccc(Br)cc3)cs2)CC1	9
O=S(=O)(c1ccc(CN2CCOCCOCCN(Cc3ccc(S(=O)(=O)C(F)(F)F)cc3)CCOCC2)cc1)C(F)(F)F	-2
[S-]c1nnc(-c2ccc(Br)cc2)n1-c1ccccc1.[Zn+2]	23*	TbREL1 conf=17*
COC(=O)[C@]12C[C@H](CC(=O)N3CCSCC3)C(=O)N(Cc3ccc4c(c3)OCO4)C1=C[C@H](C(C)C)O[C@@H]2C1CC1	-2
CCCC(=O)Nc1nnc(SCC)s1	3
CCCCc1ccc2nc(NC(=O)c3ccco3)sc2c1	0
O=C(NCCc1c[nH]c2ccccc12)OCc1cn(Cc2ccc(F)c(F)c2)nn1	-8
SMILES	TbREL1 primary	others
CCOc1cc(NC(=O)C2CCCO2)c(OCC)cc1NC(=O)C1CC1 (centres undefined)	0
O=C(CSc1nnc(NC(=O)c2ccco2)s1)Nc1ccc(F)cc1	4
O=C(Nc1ccc(F)cc1)OC1CC2CC1[C@H]1CCCCN1C2 (some centres undefined)	4
CC(C)(C)c1ccc(-c2nnc(SCC(=O)Nc3ccc(Oc4ccccc4)cc3)n2Cc2ccco2)cc1	3
CC(C)(C)c1ccc(CNc2nc(-c3ccccn3)nnc2-c2ccccc2)cc1	11
Cc1ccc(-c2nc(C3CCCN(S(=O)(=O)c4ccc(C)c(C)c4)C3)no2)cc1 (centres undefined)	-2
CCN1C(=NCc2ccc(OC)cc2)N[C@@H](c2ccccc2)[C@H](C(=O)OC)[C@H]1C	-2
O=C(c1cccnc1)N1CCN(Cc2cccc(Br)c2)CC1	11*	TbREL1 conf=6
COCCCNC(=O)C[C@H]1C[C@@]2(C(=O)OC)C(=C[C@H](C(C)C)O[C@@H]2C2CC2)N(Cc2ccc(Cl)cc2Cl)C1=O	-4
CCC1CCCCN1S(=O)(=O)c1ccccc1[N+](=O)[O-] (centres undefined)	-2
O=C(Nc1ccccc1)N1CCCN(c2ccc(C(F)(F)F)cc2[N+](=O)[O-])CC1	0
O=C(NCc1cccs1)C1C2C=CC3(CN(Cc4ccccc4)C(=O)C13)O2 (centres undefined)	2
CC(C)CNC(=O)COC(=O)c1c2c(nc3ccccc13)/C(=C\c1cccs1)CC2	-4
